Test [1] is described as follows: anti-His antibody binders, primary screen, artefact control for SMM control protein annotation, biochemical, small-molecule microarray, 635 nm fluorescence (AID 1128).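 Further: score merges feature fluorescence with signal-to-noise for each printed compound spot.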 Particulars: anti-His Alexa647 antibody binding, higher = more signal.
Test [2] deals with Human papillomavirus type 1a E7 protein (residues 1-88). The experiment in a line: HPV1a E7 small-molecule binders, primary screen, biochemical, small-molecule microarray, residues 1-88, 635 nm (AID 1129). As to conditions: small-molecule microarray binding, fluorescence 635 nm; higher = more signal.
For test [3], the target named is Focal adhesion kinase 1 (Homo sapiens) (UniProt Q05397). Description: small-molecule microarray binders of FAK, primary screen, biochemical, 635/667 nm fluorescence, BSA, DTT (AID 1130).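 Further: composite of spot emission at 667 nm and signal to noise over triplicate slides.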 As to conditions: PTK2 binding, 635 nm fluorescence, higher = more signal.
For test [4], the system named is Fibrinogen (Alexa647-labelled). The experiment in a line: fibrinogen binders on compound microarrays, profiling panel, artefact control for SMM control-protein annotation, biochemical, small-molecule microarray, 635/667 nm fluorescence (AID 1131).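 Further: z-score merges 667 nm fluorescence with per-spot signal-to-noise over triplicate slides.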 As to conditions: fibrinogen-A647 binding fluorescence, higher = more signal.
Test [5] concerns the target Follistatin (Homo sapiens) (UniProt P19883). Description: follistatin binders on small-molecule microarrays, primary screen, biochemical, small-molecule microarray, 635/667 nm fluorescence (AID 1132). Particulars: FST binding, 635 nm fluorescence, higher = more signal.
Test [6] has as its target Fibroblast growth factor 2 (Homo sapiens) (UniProt P09038). The experiment in a line: FGF2 binders on small-molecule microarrays, primary screen, biochemical, small-molecule microarray, 635/667 nm fluorescence (AID 1133). Particulars: small-molecule microarray binding, FGF2, fluorescence 635/667; higher = more signal.
Test [7] is described as follows: mitochondrial membrane potential change in A549 cells, profiling panel, cell-based, JC-1 fluorescence, basal, 24 h, 100 nL (AID 1138).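 Further: A549 lung adenocarcinoma cells under basal conditions with no added stimulus; test concentration not given here.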 As to conditions: higher = more signal.
Another test concerns Lefty1. Description: Lefty1 binders on small-molecule microarrays, primary screen, biochemical, small-molecule microarray, 635/667 nm fluorescence (AID 1139). Particulars: small-molecule microarray binding, fluorescence 635/667; higher = more signal.
In test [8] the test system is wheat germ agglutinin (Triticum aestivum), Alexa647-labelled. The experiment in a line: wheat germ agglutinin binders on compound microarrays, profiling panel, artefact control for SMM control-protein annotation, biochemical, small-molecule microarray, 635/667 nm fluorescence (AID 1140).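 Further: score merges 667 nm feature emission with signal to noise over triplicate slides.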 Particulars: WGA-A647 binding, 635 nm fluorescence, higher = more signal.
Test [9] has as its target Luciferin 4-monooxygenase (Photinus pyralis) (UniProt P08659). Description: firefly luciferase enzyme inhibitors, primary screen, biochemical, luminescence, purified enzyme, 2006 set (AID 1141).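 Further: cell-free assay with purified firefly luciferase at 100 ng per well in PBS; test concentration not given here.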 As to conditions: SteadyGlo luminescence, 30 min, higher = more signal, called active from +8 up or from −8 down.

This passage reports composite z-score and z-score results from PubChem BioAssay.

Calls of active or inactive are those of the source.

Sequence of Fibroblast growth factor 2 (Homo sapiens) (P09038 whole entry, looked up): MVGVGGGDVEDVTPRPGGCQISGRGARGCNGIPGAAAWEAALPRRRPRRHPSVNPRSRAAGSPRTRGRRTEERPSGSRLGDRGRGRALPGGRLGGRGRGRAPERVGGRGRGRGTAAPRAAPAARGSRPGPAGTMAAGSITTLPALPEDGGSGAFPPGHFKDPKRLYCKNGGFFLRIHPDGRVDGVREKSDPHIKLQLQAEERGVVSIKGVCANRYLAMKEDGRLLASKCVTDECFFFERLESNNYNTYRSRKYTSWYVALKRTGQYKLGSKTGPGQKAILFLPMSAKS
Sequence of Follistatin (Homo sapiens) (P19883 whole entry, looked up): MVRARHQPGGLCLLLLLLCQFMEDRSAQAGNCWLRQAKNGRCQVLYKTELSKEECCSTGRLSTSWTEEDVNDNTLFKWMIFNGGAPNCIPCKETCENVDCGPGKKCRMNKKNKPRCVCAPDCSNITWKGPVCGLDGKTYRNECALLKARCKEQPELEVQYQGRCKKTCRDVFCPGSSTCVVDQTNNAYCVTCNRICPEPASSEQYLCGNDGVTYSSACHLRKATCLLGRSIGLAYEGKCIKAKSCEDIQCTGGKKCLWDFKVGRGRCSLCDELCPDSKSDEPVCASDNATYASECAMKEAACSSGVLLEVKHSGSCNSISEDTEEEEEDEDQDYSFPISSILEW
Sequence of Focal adhesion kinase 1 (Homo sapiens) (Q05397 whole entry, looked up): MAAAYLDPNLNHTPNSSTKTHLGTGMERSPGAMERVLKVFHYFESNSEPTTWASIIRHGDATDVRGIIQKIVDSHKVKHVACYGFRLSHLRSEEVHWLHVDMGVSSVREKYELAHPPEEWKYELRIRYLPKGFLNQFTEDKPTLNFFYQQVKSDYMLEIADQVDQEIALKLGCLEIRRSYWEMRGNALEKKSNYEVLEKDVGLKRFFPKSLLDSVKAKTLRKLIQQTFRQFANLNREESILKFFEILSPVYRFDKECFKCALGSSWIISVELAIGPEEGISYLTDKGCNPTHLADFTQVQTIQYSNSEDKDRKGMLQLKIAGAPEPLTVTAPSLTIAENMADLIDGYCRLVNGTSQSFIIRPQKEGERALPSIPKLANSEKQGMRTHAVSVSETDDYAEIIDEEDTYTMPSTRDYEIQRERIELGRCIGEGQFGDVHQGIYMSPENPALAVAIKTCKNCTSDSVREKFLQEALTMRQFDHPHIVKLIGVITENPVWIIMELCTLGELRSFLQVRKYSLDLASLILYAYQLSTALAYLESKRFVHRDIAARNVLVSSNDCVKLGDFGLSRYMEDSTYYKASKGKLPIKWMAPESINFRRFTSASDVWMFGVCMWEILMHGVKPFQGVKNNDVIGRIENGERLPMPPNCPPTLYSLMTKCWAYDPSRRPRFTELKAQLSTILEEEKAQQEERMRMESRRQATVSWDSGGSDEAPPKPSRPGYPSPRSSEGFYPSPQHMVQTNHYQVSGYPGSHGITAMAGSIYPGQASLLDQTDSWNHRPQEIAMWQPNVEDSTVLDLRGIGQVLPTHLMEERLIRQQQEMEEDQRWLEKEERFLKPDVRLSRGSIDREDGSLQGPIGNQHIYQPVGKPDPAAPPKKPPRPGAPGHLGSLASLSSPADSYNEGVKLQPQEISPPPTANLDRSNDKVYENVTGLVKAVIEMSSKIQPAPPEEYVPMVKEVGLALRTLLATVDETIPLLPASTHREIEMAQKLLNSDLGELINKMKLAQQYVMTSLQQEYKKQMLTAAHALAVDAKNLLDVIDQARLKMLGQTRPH
Sequence of Luciferin 4-monooxygenase (Photinus pyralis) (P08659 whole entry, looked up): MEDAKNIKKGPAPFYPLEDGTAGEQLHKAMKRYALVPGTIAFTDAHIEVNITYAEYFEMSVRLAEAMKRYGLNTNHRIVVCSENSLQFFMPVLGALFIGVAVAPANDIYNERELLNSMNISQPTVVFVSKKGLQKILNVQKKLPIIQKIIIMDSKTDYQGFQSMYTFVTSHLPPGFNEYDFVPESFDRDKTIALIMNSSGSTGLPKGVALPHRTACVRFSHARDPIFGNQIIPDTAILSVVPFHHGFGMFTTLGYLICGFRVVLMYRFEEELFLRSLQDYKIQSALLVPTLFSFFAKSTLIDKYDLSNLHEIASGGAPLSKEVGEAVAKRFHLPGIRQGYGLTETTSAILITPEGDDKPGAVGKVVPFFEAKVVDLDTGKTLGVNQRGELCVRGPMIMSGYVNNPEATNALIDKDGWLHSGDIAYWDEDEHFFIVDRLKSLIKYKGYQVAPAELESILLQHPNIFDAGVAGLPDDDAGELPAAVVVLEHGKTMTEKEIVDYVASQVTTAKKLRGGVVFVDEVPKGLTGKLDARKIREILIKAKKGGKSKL

With `COC(=O)C(CC#Cc1ccc2c(c1)[C@]1(C(=O)N2)[C@H](C(=O)NC[C@H](O)c2ccccc2)[C@H]2C(=O)O[C@H](c3ccccc3)[C@H](c3ccccc3)N2[C@@H]1c1ccc(O)cc1)C(=O)OC`, the composite z-score was -0.716 in test [1]; -0.0341 in test [2]; 0.105 in test [3]; -0.906 in test [4]; 0.276 in test [5]; 0.0859 in test [6]. In addition, the results for the composite z-score (in the test on Lefty1; in test [8]) were 0.192 and 0.0123, respectively. Further, the results for the z-score in test [7] and in test [9] were -1.62 and -0.168 (inactive), respectively.

Regarding `COC(=O)[C@@]1(Cc2ccc(F)cc2)[C@H]2c3cc(C(=O)N(C)C)n(CCF)c3C[C@H]2CN1C(=O)c1ccccc1`, the composite z-score in test [1] is 1.67; in test [2], 0.911; in test [3], 0.0655; in test [4], 0.911; in test [5], -0.0051; in test [6] it was -0.162. In addition, the composite z-score is -0.45 in the test on Lefty1 and 0.338 in [8]. Further, the z-score in test [7] is 0.656; in test [9], -1.09 (inactive).

As for `CC1CC/C=C\[C@H]2OC34C=CCN(CCN5CCOCC5)C(=O)[C@H]3N(C(CO)C(C)C)C(=O)[C@@H]4C2C(=O)O1` (stereo not given in full), the composite z-score is -0.622 in [1]; -0.033 in test [2]; -0.125 in [3]; -0.248 in [4]; -0.277 in [5]; -0.3 in test [6]. Further, the composite z-score with Lefty1 was 0.544; in test [8], -0.281. Besides, the z-score in [7] was 0.302; in test [9], -0.723 (inactive).

Take `COc1ccc([Si](C)(C)[C@H]2[C@H](CC(=O)N(CCO)Cc3ccccc3)O[C@@]3(C(=O)N(Cc4ccc(N5C(=O)c6cccc7cccc5c67)cc4)c4ccccc43)[C@@H]2C)cc1`: the composite z-score in test [1] worked out at 0.53; in [2], 0.714; in [3], 0.0253; in [4], 0.624; in test [5] it was 1.17; in [6], 1.06. Also, the composite z-score in the test on Lefty1 worked out at 1.2; in test [8], 0.59. The figures for the z-score in test [7] and in test [9] were -0.701 and -0.354 (inactive), respectively.

Take `COCCOC(=O)N1C(=O)[C@@]2(c3cc(C#CCC(C(=O)OC)C(=O)OC)ccc31)[C@H](c1ccc(O)cc1)N1[C@H](c3ccccc3)[C@H](c3ccccc3)OC(=O)[C@H]1[C@@H]2C(=O)N1CCc2cc(OC)c(OC)cc2C1`: the composite z-score in test [1] was found to be 2.46; in test [2], 1.2; in test [3], 0.362; in [4], 0.741; in test [5], 1.27; in [6], 1.26. For the same compound, the results for the composite z-score (in the test on Lefty1; in [8]) were 0.633 and 0.801, respectively. Also, the z-score in test [7] is 0.627; in test [9], -1.05 (inactive).

Regarding `COCCCNC(=O)[C@@]1(Cc2ccccc2I)c2ccccc2C(=O)N(C2CCCCC2)[C@H]1c1ccc(CO)cc1`, the composite z-score in test [1] was 0.912; in test [2] it was 1.02; in test [3] it was 0.312; in test [4], 0.544; in [5], 0.926; in test [6], 1.29. The composite z-score is 0.812 with Lefty1 and 0.772 in [8]. Also, the z-score in test [7] is 0.438; in test [9], 0.948 (inactive).

For `COc1ccc(C(=O)Nc2ccc(CN3C(=O)[C@@]4(O[C@@H](CC(=O)N(CCO)Cc5ccccc5)[C@H]([Si](C)(C)c5ccc(OC)cc5)[C@H]4C)c4ccccc43)cc2)cc1`, the composite z-score in [1] worked out at 0.757; in [2], 0.066; in test [3], 0.385; in test [4], 0.0715; in test [5] it was 0.35; in test [6], 0.936. In addition, the results for the composite z-score (in the test on Lefty1; in test [8]) were 1.11 and 1.1, respectively. For the same compound, the z-score in [7] was -0.266; in test [9], 0.594 (inactive).

Consider `COc1ccc(C(O)C2C=CC3C(=O)N(C)C(=O)C3N2Nc2ccccc2)cc1` (stereo not given), for which the composite z-score was found to be 0.908 in test [1]; 1.24 in [2]; 0.368 in [3]; 0.925 in test [4]; 0.578 in [5]; 0.0159 in test [6]. The values for the composite z-score (in the test on Lefty1; in [8]) were -0.341 and 1.08, respectively. Further, the z-score is 0.436 in [7] and -1.17 (inactive) in test [9].

In the case of `Cc1cccc([C@H]2C[C@H]3C(Br)=C[C@@]2(CO)C(=O)[C@]32CO2)c1`, the composite z-score in [1] was 0.338; in test [2] it was -0.15; in test [3], 0.259; in test [4] it was -1.05; in [5], 0.39; in test [6] it was -0.117. Besides, the composite z-score with Lefty1 is 0.433; in test [8], -0.549. The z-score in [7] was -0.843; in test [9], 0.75 (inactive).

As to `CC(C)(C)OC(=O)N1[C@@H](C=C(Br)Br)COC1(C)C`, the composite z-score in test [1] is 0.286; in [2], 0.974; in test [3], -0.0276; in [4], 0.592; in [5] it was 0.652; in test [6], 0.65. In addition, the composite z-score in the test on Lefty1 is 0.519; in test [8], -0.0422. Moreover, the z-score in test [7] was 0.206; in [9], -1.04 (inactive).

`C#CCN(C(=O)OC(C)(C)C)[C@H](CO)c1ccccc1`: the composite z-score in test [1] was 0.137; in test [2] it was 0.266; in test [3] it was 0.0987; in test [4], -0.0218; in test [5], -0.0032; in test [6] it was 0.579. Moreover, the figures for the composite z-score (in the test on Lefty1; in test [8]) were 0.543 and -0.174, respectively. The values for the z-score in [7] and in test [9] were -0.766 and 0.978 (inactive), respectively.
